MEKK2 WT-MEK5: raises or lowers MEK5 binding to wildtype human MEKK2 PB1 domain; Q9Y2U5; bead flow cytometry, Alexa488-MEK5 binding to MEKK2 WT; actives lie on both sides; binding response (% of control), % at 10 µM; actives 1.1% (n = 290,000); in the data active = binding response below about 67% or above about 130%
MEKK3 PB1 HTS: MEKK3-MEK5 PB1 interaction, increase or decrease. AID 1529. Q99759. actives 1.4% (n = 290,000). binding response (% of control), % at 10 µM. bead-based flow cytometry, Alexa488-MEK5 binding to MEKK3; actives lie on both sides; 0 = blocked by unlabeled MEK5, 100 = vehicle;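 active = binding response more than 3 SD above or below the average of its plate-row segment, actives on both sides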;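 note: Alexa488 bead fluorescence after subtracting the streptavidin-only scavenger bead signal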
CRFR2-BP ag: CRF-BP/CRF-R2 complex agonism | actives 0.46% (n = 350,000) | HEK293 CRF-R2/CRF-BP, calcium dye fluorescence (FLIPR); percent of saturating CRF peptide response | activation, % at 13.2 µM;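 active = activation of at least 50%, plus an integration ratio under a set limit after plate pattern correction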;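 note: plate controls were neutral control wells without compound for no effect and CRF at EC100 for full effect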
ABCB6 inh MLPCN: human ABCB6 transporter inhibition. fluorescence ratio to DMSO, % at 10 µM. Q9NP58. K562-ABCB6 porphyrin accumulation, flow cytometry, 1 h; active compounds read low. actives 0.19% (n = 360,000);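 active = fluorescence ratio to DMSO below 75%, the collection mean minus 3 SD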;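 note: signal is porphyrin accumulated inside mitochondria; 100% equals median channel fluorescence of DMSO control wells; lower ratio means ABCB6 inhibition with less porphyrin fluorescence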
Target sequence (Q9NP58 whole entry, looked up): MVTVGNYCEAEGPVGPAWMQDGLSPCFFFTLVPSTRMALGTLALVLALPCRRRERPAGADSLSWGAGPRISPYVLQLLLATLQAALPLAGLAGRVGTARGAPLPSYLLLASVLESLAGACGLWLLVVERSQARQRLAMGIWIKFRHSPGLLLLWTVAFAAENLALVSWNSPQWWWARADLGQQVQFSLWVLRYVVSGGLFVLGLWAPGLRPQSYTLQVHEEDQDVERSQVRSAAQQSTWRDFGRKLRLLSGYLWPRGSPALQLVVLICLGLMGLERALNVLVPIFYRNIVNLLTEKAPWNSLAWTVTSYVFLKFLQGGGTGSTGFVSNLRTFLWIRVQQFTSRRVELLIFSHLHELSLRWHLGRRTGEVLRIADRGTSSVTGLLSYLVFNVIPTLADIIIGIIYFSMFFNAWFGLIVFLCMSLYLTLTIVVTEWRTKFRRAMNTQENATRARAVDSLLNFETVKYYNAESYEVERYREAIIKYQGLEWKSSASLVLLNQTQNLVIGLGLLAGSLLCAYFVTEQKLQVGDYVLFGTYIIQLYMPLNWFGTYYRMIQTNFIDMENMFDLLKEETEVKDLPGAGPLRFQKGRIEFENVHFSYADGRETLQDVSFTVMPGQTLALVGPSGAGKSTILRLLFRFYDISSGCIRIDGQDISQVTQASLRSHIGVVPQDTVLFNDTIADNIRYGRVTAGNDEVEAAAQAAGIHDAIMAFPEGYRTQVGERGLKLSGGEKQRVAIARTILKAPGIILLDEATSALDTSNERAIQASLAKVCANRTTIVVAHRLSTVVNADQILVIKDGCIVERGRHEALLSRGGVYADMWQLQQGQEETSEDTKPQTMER
MEKK2mut PB1 HTS: signal of MEK5 binding to mutant human MEKK2 PB1 domain. bead flow cytometry, Alexa488-MEK5 binding to MEKK2 mutant. percent response, % at 10 µM. actives 0.35% (n = 290,000). AID 1530; in the data active = percent response above about 24%, passing the limit was not always enough
CRFR2-BP antag: CRF-BP/CRF-R2 complex antagonism; HEK293 CRF-R2/CRF-BP, CRF-induced calcium fluorescence; inhibition, % at 11.8 µM; actives 0.59% (n = 350,000); AID 588475;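 active = inhibition of the ligand-induced calcium signal above about 50% at the single tested concentration, limit read from the data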
MEKK2wt confirm: raises or lowers MEK5 binding to wildtype human MEKK2, retest | shares compounds with MEKK3 PB1 HTS | bead flow cytometry, Alexa488-MEK5 binding to MEKK2 WT; actives lie on both sides | binding response (% of control), % at 10 µM | actives 2.4% (n = 5,900) | AID 1892; in the data active = binding response below about 16% or above about 210%; inactive = in between
MEKK2mut-MEK5: signal of MEK5 binding to mutant human MEKK2, retest. shares compounds with MEKK3 PB1 HTS. AID 1893. percent response, % at 10 µM. bead flow cytometry, Alexa488-MEK5 binding to MEKK2 mutant. actives 2% (n = 5,900); in the data active = percent response mostly above about 71%, no sharp cut-off; inactive = mostly below about 38%;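 note: higher means compound restores mutant binding toward wildtype level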
MEKK3 confirm: MEKK3-MEK5 PB1 inhibition, single concentration confirmation | shares compounds with MEKK3 PB1 HTS | bead flow cytometry, Alexa488-MEK5 binding to MEKK3; active compounds read low | binding response (% of control), % at 10 µM | actives 1.8% (n = 5,900);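 active = binding response below 72% of control, or above a set upper limit, though filed actives all read lower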;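 note: 100% = DMSO only wells and 0% = binding blocked by excess unlabeled MEK5; lower values mean stronger disruption of MEK5 binding to MEKK3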
* = called active by the depositor; [ ] = dose if it differs, or a comment. Only some compounds are listed: those with a hit (about 2.9% of all), similar ones and a draw of the others.

What do the screens show for `CC(=O)N=c1c(C#N)cc2c(=O)n3cccc(C)c3nc2n1CCCOC(C)C`?
MEKK2 WT-MEK5: 46*[inhibitor]; MEKK3 PB1 HTS: 67; CRFR2-BP ag: 1; ABCB6 inh MLPCN: 106; MEKK2mut PB1 HTS: -27; CRFR2-BP antag: 7; MEKK2wt confirm: 101; MEKK2mut-MEK5: -7; MEKK3 confirm: 98

How did O=C(O)c1ccc(OCCN2CCCC2=O)cc1 do in these assays?
MEKK2 WT-MEK5: 104; MEKK3 PB1 HTS: 100; CRFR2-BP ag: 2; ABCB6 inh MLPCN: 97; MEKK2mut PB1 HTS: 0; CRFR2-BP antag: 8

How did CN(C)CCCN(C(=O)c1ccc2ccccc2c1)c1nc2cc3c(cc2s1)OCO3 do in these assays?
MEKK2 WT-MEK5: 142*; MEKK3 PB1 HTS: 106; CRFR2-BP ag: 0; ABCB6 inh MLPCN: 100; MEKK2mut PB1 HTS: 24*; CRFR2-BP antag: -16; MEKK2wt confirm: 140; MEKK2mut-MEK5: 19; MEKK3 confirm: 104

Results for CC(C)c1ccc(NC(=O)CN2CCN(C(=O)C3CCCO3)CC2)cc1 (stereo not given) ?
MEKK2 WT-MEK5: 106; MEKK3 PB1 HTS: 102; CRFR2-BP ag: 0; ABCB6 inh MLPCN: 110; MEKK2mut PB1 HTS: 8; CRFR2-BP antag: -19

How did CCC(C)NCCOCCOc1ccc(F)cc1 (stereo not given) do in these assays?
MEKK2 WT-MEK5: 3.0*[inhibitor]; MEKK3 PB1 HTS: 2.0*[inhibitor]; CRFR2-BP ag: -3; ABCB6 inh MLPCN: 99; MEKK2mut PB1 HTS: -21; CRFR2-BP antag: 1; MEKK2wt confirm: 101; MEKK2mut-MEK5: -3; MEKK3 confirm: 99

How did O=C(CSc1nc2c(sc3ccccc32)c(=O)n1Cc1ccco1)NCC1CCCO1 (stereo not given) do in these assays?
MEKK2 WT-MEK5: 3.0*[inhibitor]; MEKK3 PB1 HTS: 2.0*[inhibitor]; CRFR2-BP ag: -1; ABCB6 inh MLPCN: 92; MEKK2mut PB1 HTS: -21; CRFR2-BP antag: 4; MEKK2wt confirm: 107; MEKK2mut-MEK5: 8; MEKK3 confirm: 110

Results for CN(C)CCCN(C(=O)c1ccc(S(=O)(=O)N(C)Cc2ccccc2)cc1)c1nc2cc3c(cc2s1)OCO3 ?
MEKK2 WT-MEK5: 192*; MEKK3 PB1 HTS: 112; CRFR2-BP ag: -1; ABCB6 inh MLPCN: 92; MEKK2mut PB1 HTS: 41*; CRFR2-BP antag: -3; MEKK2wt confirm: 189; MEKK2mut-MEK5: 45; MEKK3 confirm: 107

Results for CNCC(=O)Nc1c(C)n[nH]c1C ?
MEKK2 WT-MEK5: 108; MEKK3 PB1 HTS: 148*; CRFR2-BP ag: -2; ABCB6 inh MLPCN: 97; MEKK2mut PB1 HTS: 1; CRFR2-BP antag: 12; MEKK2wt confirm: 113; MEKK2mut-MEK5: 11; MEKK3 confirm: 106

How did NC(=O)COC(=O)c1cc(-c2cccs2)nn1-c1ccccc1 do in these assays?
MEKK2 WT-MEK5: 115; MEKK3 PB1 HTS: 136*; CRFR2-BP ag: 1; ABCB6 inh MLPCN: 94; MEKK2mut PB1 HTS: 0; CRFR2-BP antag: 22; MEKK2wt confirm: 101; MEKK2mut-MEK5: 4; MEKK3 confirm: 100

What do the screens show for `Cc1ccc(-n2nnc3c(=O)n(Cc4ccccn4)cnc32)cc1C`?
MEKK2 WT-MEK5: 97; MEKK3 PB1 HTS: 109; CRFR2-BP ag: -3; ABCB6 inh MLPCN: 95; MEKK2mut PB1 HTS: 175*; CRFR2-BP antag: -2; MEKK2wt confirm: 96; MEKK2mut-MEK5: 2; MEKK3 confirm: 102

Results for O=C(CSc1nc2ncccc2[nH]1)Nc1ccccc1-c1ccccc1 ?
MEKK2 WT-MEK5: 93; MEKK3 PB1 HTS: 97; CRFR2-BP ag: 0; ABCB6 inh MLPCN: 100; MEKK2mut PB1 HTS: -3; CRFR2-BP antag: -6

How did Cc1nn(-c2ccccc2)c(N)c1C(c1ccc(C(C)C)cc1)c1c(C)nn(-c2ccccc2)c1N do in these assays?
MEKK2 WT-MEK5: 106; MEKK3 PB1 HTS: 146*; CRFR2-BP ag: 0; ABCB6 inh MLPCN: 98; MEKK2mut PB1 HTS: 0; CRFR2-BP antag: 31; MEKK2wt confirm: 96; MEKK2mut-MEK5: 0; MEKK3 confirm: 97

Results for COc1ccc(CCNC(=O)c2cc(=O)n(C)c(=O)n2C)cc1OC ?
MEKK2 WT-MEK5: 110; MEKK3 PB1 HTS: 101; CRFR2-BP ag: 0; ABCB6 inh MLPCN: 105; MEKK2mut PB1 HTS: 7; CRFR2-BP antag: 8

Results for CS(=O)(=O)N(CC(=O)O)c1cc(C(F)(F)F)ccc1Cl ?
CRFR2-BP ag: 1; ABCB6 inh MLPCN: 95; CRFR2-BP antag: 8

What do the screens show for `CC1CC(O)C(C)CN1` (stereo not given)?
MEKK2 WT-MEK5: 97; MEKK3 PB1 HTS: 99; CRFR2-BP ag: -2; ABCB6 inh MLPCN: 98; MEKK2mut PB1 HTS: 8; CRFR2-BP antag: -2

How did NS(=O)(=O)c1cccc(NC(=O)CN2CCc3ccccc32)c1 do in these assays?
MEKK2 WT-MEK5: 21*[inhibitor]; MEKK3 PB1 HTS: 98; CRFR2-BP ag: -1; ABCB6 inh MLPCN: 97; MEKK2mut PB1 HTS: 18; CRFR2-BP antag: -4; MEKK2wt confirm: 84; MEKK2mut-MEK5: -18; MEKK3 confirm: 90

Results for COc1ccc(C#Cc2ccc(C3=CC(=O)CC(C)(C)C3=O)cc2)cc1 ?
CRFR2-BP ag: 5; ABCB6 inh MLPCN: 98; CRFR2-BP antag: 11

What do the screens show for `COC(CNC(=O)Cn1nc(Cc2ccncc2)c2ccccc2c1=O)OC`?
MEKK2 WT-MEK5: 105; MEKK3 PB1 HTS: 104; CRFR2-BP ag: 7; ABCB6 inh MLPCN: 100; MEKK2mut PB1 HTS: 1; CRFR2-BP antag: 11

Results for O=C(NS(=O)(=O)c1ccc(Cl)s1)c1ccccc1 ?
MEKK2 WT-MEK5: 193*; MEKK3 PB1 HTS: 112; CRFR2-BP ag: 0; ABCB6 inh MLPCN: 102; MEKK2mut PB1 HTS: 23; CRFR2-BP antag: 3; MEKK2wt confirm: 115; MEKK2mut-MEK5: 9; MEKK3 confirm: 103

Results for CCOc1ccc(-n2c(=O)[nH]cc(C(=O)Nc3ccc(OC)c(OC)c3)c2=O)cc1 ?
MEKK2 WT-MEK5: 96; MEKK3 PB1 HTS: 100; CRFR2-BP ag: 1; ABCB6 inh MLPCN: 97; MEKK2mut PB1 HTS: -8; CRFR2-BP antag: 5

Results for COc1cc(CC(=O)NCc2ccc3c(c2)OCO3)cc(OC)c1OC ?
MEKK2 WT-MEK5: 98; MEKK3 PB1 HTS: 100; CRFR2-BP ag: -1; ABCB6 inh MLPCN: 92; MEKK2mut PB1 HTS: 2; CRFR2-BP antag: -4

Compound activity as filed in PubChem BioAssay.
